Reference: PubChem BioAssay (NCI)
The panel holds about 83,000 compounds, 20% with a hit somewhere; the sample as a whole holds those more often.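 Method: cells in 96-well plates; compound added at one concentration; 48 h incubation; percent growth measured; values under 10 scored active.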 Activity calls are given as the source filed them.

system: PC-3 prostate; experiment: NCI-60 one-dose screen, 48 h (100 = growth as untreated, 0 = no growth, -100 = all killed); details: 10 µM unless noted

| Structure (SMILES) | growth |
| --- | --- |
| Cc1ccc2c(n1)C(=O)C(Cl)=C(Nc1cccc(C(C)C)c1)C2=O | 57.9% (inactive) |
| Cn1cc(-c2cc(N)n3nc(-c4cn(C)c5ccc(F)cc45)cc3n2)c2cc(F)ccc21 | 63.4% (inactive) |
| Cn1c(SCC(=O)c2cccs2)nc2ccccc2c1=O | 90.3% (inactive) |
| CCCC(=O)NC(c1ccc(N(CC)CC)cc1)c1cc(C)c2cccnc2c1O (stereo not given) | 39.3% (inactive) |
| COC(=O)C1CCCN(S(=O)(=O)/N=C2\NC(=O)NC2=C(Cl)Cl)C1 (stereo not given) | 101% (inactive) |
| O=C(N/N=C/c1ccc([N+](=O)[O-])s1)c1[nH]c2ccc(Br)cc2c1-c1ccccc1 | 26.5% (inactive) |
| C=C1CC[C@H]2[C@@](C)(CCC3OC(c4ccc(OCc5cn(C6CC(OC(C)=O)C(OC(C)=O)C(COC(C)=O)O6)nn5)cc4)OC[C@]32C)[C@@H]1/C=C/C1=CCOC1=O (stereo not given in full) | 62% (inactive) |
| COc1ccc([C@@H]2c3[nH]c4ccccc4c3CC3C(=O)N(C4CCN(Cc5c(F)cccc5F)CC4)CC(=O)N32)c(OC)c1 (stereo not given in full) | 35.2% [5.26 µM] (inactive) |
| O=C(N/N=C/c1ccc(Br)s1)c1[nH]c2ccc(Br)cc2c1-c1ccccc1 | 28.8% (inactive) |
| O=C1c2c(c3c4cccnc4[nH]c3c3ccc4ccccc4c23)C(=O)N1CCO | 70.1% (inactive) |
| Nc1c(C(=O)Nc2ccc(C(F)(F)F)cc2)sc2nc(-c3cnccn3)cc(-c3cccs3)c12 | 42.2% (inactive) |
| CSc1ccc2c(c1)N(C(=O)/C(C#N)=C/c1c[nH]c3ccccc13)c1ccccc1S2 | 28.8% (inactive) |
| Cc1cc(C(=O)Nc2sc3c(c2C(N)=O)CCC(=O)C3)ccc1OCCN1CCCCC1 | 88.6% (inactive) |
| CN(C)c1ccc(/C=c2\sc3nc4ccccc4n3c2=O)cc1 | 106% (inactive) |
| CN(C)c1ccc(/C=C2\Cc3c(F)ccc(Br)c3C2=O)cc1 | 92% (inactive) |
| CN1CCN(Cc2ccc(NC(=O)c3cncc(C#Cc4cnc5ccc(N6CCSCC6)nn45)c3)cc2C(F)(F)F)CC1 | 1.39% (active) |
| COc1cc(/C=C/C(=O)c2ccc(C)cc2)ccc1Oc1nc(NCCO)nc(N2CCOCC2)n1 | 30.6% (inactive) |
| O=C(CSc1nnc(-c2ccc3nc(-c4ccc(Cl)cc4)[nH]c3c2)o1)Nc1ccc(C(=O)/C=C/c2ccc(Cl)cc2)cc1 | 87.7% (inactive) |

| Structure (SMILES) | growth |
| --- | --- |
| C#Cc1nc(C2=C(C)C(=N\O)/C(=N/O)C2)cs1 | 90.6% (inactive) |
| CCOc1ccc2nc(NC(=O)c3ccc(C(F)(F)F)cc3)sc2c1 | 108% (inactive) |
| CC(O)C(NC(=O)C1CCCN1C(=O)CNC(=O)C1CC(=O)NCC(=O)NC(Cc2c[nH]c3ccccc23)C(=O)NC(Cc2ccc(O)cc2)C(=O)NCC(=O)NC(CO)C(=O)NC(CCC(N)=O)C(=O)NC(Cc2c[nH]c3ccccc23)C(=O)N1)C(=O)NCC(=O)NC(CCC(N)=O)C(=O)NC(CCCNC(=N)N)C(=O)NC(CC(=O)O)C(=O)O (stereo not given) | 76.7% (inactive) |
| CC1=C(C)C(=O)C(Nc2ccccc2)=C(Cl)C1=O | 73.9% (inactive) |
| CO/N=C1\CCc2c(sc(NC(=O)c3cccc(C(F)(F)F)c3)c2C(N)=O)C1 | 64.8% (inactive) |
| COc1ccc(CNS(=O)(=O)/N=C2\NC(=O)NC2=C(Cl)Cl)cc1 | 28% (inactive) |
| NS(=O)(=O)c1cccc(Nc2nc(SCC(=O)c3ccc([N+](=O)[O-])cc3)nc3ccccc23)c1 | 24.2% (inactive) |
| Cn1ccnc1C(=O)/C=C/c1ccc(NC(=O)Nc2ccccc2)cc1 | 37.8% (inactive) |
| CCOC(=O)c1sc(N)c(C(=O)OCC)c1C | 54.4% (inactive) |
| CN(C)S(=O)(=O)c1oc(-c2ccccc2)nc1C#N | 88.7% (inactive) |
| O=C1Nc2cc(Cl)ccc2/C1=C\c1ccc(OCc2ccc(Br)cc2F)cc1 | -57.1% (active) |
| COc1cc(/C=C/C(=O)c2cc(OC)c(OC)c(OC)c2)ccc1OCc1ccccc1 | 40.1% (inactive) |
| NC(=O)c1cc(-c2ccc3ncnc(N4CCc5cc(F)c(Cl)cc54)c3c2)cnc1N | 25% (inactive) |
| COc1ccc(NC2=C(Cl)C(=O)C(C)=C(C)C2=O)cc1OC | 67.9% (inactive) |
| Cn1ccnc1C(=O)/C=C/c1ccc(NC(=O)Nc2ccc(F)cc2)cc1 | 53.2% (inactive) |
| O=C(CCN1C(=O)/C(=C/c2ccccc2)SC1=S)N1CCOCC1 | 111% (inactive) |
| Cc1ccc(CNS(=O)(=O)/N=C2\NC(=O)NC2=C(Cl)Cl)cc1 | 38.9% (inactive) |
